From PubChem BioAssay (NCI)
Several values for one entry are separate records, joined by “and”; a condition that tells them apart may be missing. Equal entries are not always repeated. This is part of a sample that, as a whole, favours compounds with a hit. Of some 83,000 tested, about 20% had one in any assay.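 Activity criterion: percent growth below 10, measured after cells in 96-well plates were exposed to a single compound concentration for 48 hours.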 A number with no mark means an inactive call. Activity calls are given as the source filed them.

Each compound was assayed on MOLT-4 leukemia (assay: NCI-60 one-dose screen, 48 h (100 = growth as untreated, 0 = no growth, -100 = all killed)). Conditions: 10 µM unless noted.
`Cc1cccc(/C=C/c2ccc(NC(=S)NCCCCN(C)C)cc2)c1` was tested, and the growth was -16.1% (active).
`Cc1ccc(C(=O)C[n+]2cccc3c4ccccc4ccc32)cc1` showed a growth of 14.4%.
`c1ccc(CSc2nnc(-c3ccc4nc(-c5ccccc5)[nH]c4c3)o2)cc1` gave a growth of 58.2%.
With `O=C(Nc1ccc(-c2ccc3c(c2)NC(=O)/C3=C\c2ccc[nH]2)cc1)Nc1cccc(Cl)c1` the growth was 5.1% (active).
`N#Cc1c(-c2ccc(F)cc2)nc(SCc2ccc(F)cc2)nc1N1CCNCC1` was tested, and the growth was 7.79% (active).
`Cc1cc(C2(c3cc(C)c(OCC(O)CNc4c(C)n(C)n(-c5ccccc5)c4=O)cc3C(C)C)OC(=O)c3ccccc32)c(C(C)C)cc1OCC(O)CNc1c(C)n(C)n(-c2ccccc2)c1=O` (stereo unspecified) gave a growth of 13.1%.
`O=CNc1cccc(-n2cnc3cc(-c4ccc(O)cc4)ccc32)c1` gave a growth of 27.7%.
For `COc1ccc(S(=O)(=O)Nc2ccc(-c3ccc4c(c3)NC(=O)/C4=C\c3ccc[nH]3)cc2)cc1OC`, the growth was 49%.
For `CC(=O)Nc1cccc(-n2c(COc3ccc(Br)cc3)nc3ccccc32)c1`, the growth was 84.6% and 101%.
With `CCCCNC(=S)Nc1ccc(OCc2nc3ccc(Cl)cc3[nH]2)cc1` the growth was 9.85% (active).
In the case of `COc1ccc(OC)c(Cn2cc(C#N)c(N)c2C(=O)c2ccc(Br)cc2)c1`, the growth is reported as 20.4%.
With `NCCCCn1c(SCCc2c[nH]c3ccccc23)nnc1-c1ccc2ccccc2n1` the growth was -35.4% (active).
In the case of `COc1cc(CNC(=O)C[C@H](C)CCC=C(C)C)ccc1OCc1cn(-c2ccccc2Cl)nn1`, the growth is reported as 16.3%.
With `NS(=O)(=O)c1ccc(N2N=C(c3ccc(NC(=O)Nc4ccccc4)cc3)CC2c2ccc(Br)cc2)cc1` (stereo unspecified) the growth was 9.26% (active).
In the case of `COc1ccc(NC(=O)CSc2nnc(-c3ccc(-c4nc5ccc(Cl)cc5[nH]4)cc3)o2)cc1`, the growth is reported as 37.5%.
`CC1=C(C(=O)OCc2ccccc2)C(c2ccc(N(C)C)cc2)n2c(nc3ccccc32)N1` (stereo unspecified) gave a growth of 100%.
In the case of `NS(=O)(=O)c1ccc(Nc2nc(N/N=C/c3cc(Br)c(O)c(Br)c3)nc(Nc3ccccc3)n2)cc1`, the growth is reported as -8.36% (active).
For `COc1cccc(NC(=O)c2ccc(NC(=O)CCl)s2)c1`, the growth was -7.31% (active).
`Cc1oc(-c2ccccc2)nc1CN[C@@H]1C[C@@H]2C[C@H]([C@H]1C)C2(C)C` was tested, and the growth was 0.127% (active).
`C=CC(=O)Nc1ccc(C(=O)/C=C/c2ccc(N(C)C)cc2)c(O)c1` was tested, and the growth was 7.05% (active).
With `COc1cc(/C=C/C(=O)c2cnn(-c3cc(=O)[nH]c4ccc(Cl)cc34)c2C)cc(OC)c1OC` the growth was -10.9% (active).
With `COc1cc(C=O)ccc1Oc1nc(Nc2ccc(F)cc2)nc(N(C)C)n1` the growth was 73.1% and 23.8%.
With `Cn1cc(-c2cc3nc(-c4cn(C)c5ncccc45)cc(N)n3n2)c2cc(F)ccc21` the growth was 55.5%.
Work on `Cc1ccccc1NC(=O)c1cccc(NC(=O)CCl)c1` yielded a growth of 29.7%.
In the case of `FC(F)(F)c1cc2c(Cl)ncnc2n1CCN1CCCCC1`, the growth is reported as -14.3% (active).
In the case of `Cn1cc(-c2cc(N)n3nc(-c4c[nH]c5ccc(Cl)cc45)cc3n2)c2cc(Br)cnc21`, the growth is reported as -56.2% (active).
